Source: PubChem BioAssay
MITF primary = inhibitors of human MITF; AlphaScreen MITF homodimerization, bead proximity signal; inhibition, % at 2.6 µM; 650,000 tested, 0.91% active; AID 1259374; in the data active = inhibition above about 50%;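 also: 0% = vehicle wells with protein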
FBW7 act = activators of human E3 ligase FBW7; Q969H0; AlphaScreen FBW7–phospho-cyclin E peptide binding, activator screen; normalized activity (activation), % at 26.1 µM; 650,000 tested, 0.13% active; in the data active = normalized activity above about 1.9%;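 also: purified mutant Fbw7 with reduced substrate affinity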
TEAD-YAP block = TEAD-YAP interaction inhibition. HEK-TIYL cells, TEAD-Gal4/YAP UAS-luciferase luminescence. inhibition, % at 9.12 µM. 640,000 tested, 1.4% active; in the data active = inhibition above about 32%;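 also: 0% = median of test compound wells and 100% = reference inhibitor wells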
GPR151 ag = human GPR151 activation. Q8TDV0. PathHunter beta-arrestin GPR151 cells, luminescence. activation, % at 11.2 µM. 650,000 tested, 1% active. AID 1508602; in the data active = activation above about 4.9%;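 also: 0% = median of compound wells and 100% = cells with positive control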
Target sequence (Q8TDV0 whole entry, looked up): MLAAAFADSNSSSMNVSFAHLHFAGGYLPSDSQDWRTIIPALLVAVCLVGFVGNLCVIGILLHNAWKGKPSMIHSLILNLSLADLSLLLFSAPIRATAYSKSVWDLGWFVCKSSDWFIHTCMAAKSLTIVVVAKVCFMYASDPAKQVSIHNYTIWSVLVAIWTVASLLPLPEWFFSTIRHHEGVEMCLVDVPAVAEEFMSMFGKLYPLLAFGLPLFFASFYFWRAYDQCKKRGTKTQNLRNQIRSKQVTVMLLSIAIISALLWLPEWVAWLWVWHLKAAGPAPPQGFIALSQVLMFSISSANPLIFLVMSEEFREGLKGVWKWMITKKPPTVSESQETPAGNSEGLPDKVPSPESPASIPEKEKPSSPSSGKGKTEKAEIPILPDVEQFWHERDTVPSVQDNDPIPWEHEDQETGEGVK
* hit, by the source's call. Shown are actives, neighbours in structure and some others; about 3.4% of the full set was active somewhere.

SMILES	MITF primary	FBW7 act	TEAD-YAP block	GPR151 ag
COc1cc(C(Nc2ccccn2)c2ccc3cccnc3c2O)cc(Br)c1OC (stereo not given)	19	0	76*	0
O=C(Nc1sccc1C(=O)Nc1cccc([N+](=O)[O-])c1)c1ccco1	3	0	39*	2
Cc1ccc(NC(=O)C(=O)NCCN2CCN(C(=O)c3cccc(F)c3)CC2)cc1	2	0	7	0
Cc1cc(C)nc(SCc2nnc(SCc3ccccc3)o2)n1	4	0	-2	1
Cc1nc2cc(-c3ccc(Cl)cc3)nn2c(C)c1CCC(=O)O	13	0	44*	1
O=C(c1cccc(N2CCCC2=O)c1)N1CCN(c2cccc(Cl)c2)CC1	1	0	44*	0
C(=N\Nc1nn[nH]n1)/c1ccc2c(c1)OCO2	2	0	-11	0
CCN1/C(=C/c2ccc3ccc(C)cc3[n+]2CC)Sc2cc(OC)ccc21	33	0	87*	3
CCN(CC)c1ccc(C(NC(=O)C(C)C)c2ccc3cccnc3c2O)cc1 (stereo not given)	20	-1	74*	-1
Cc1ccc(-c2noc(N=O)c2NO)cc1	-3	0	36*	1
CCC(C)c1ccc(OCCCNCCO)cc1 (stereo not given)	22	0	40*	-2
COc1cccc(CN2CCNC(=O)C2CC(=O)N2CCN(C)CC2)c1 (stereo not given)	-8	0	8	1
CCOc1ccc2nc(C)cc(Nc3cc(Cl)ccc3OC)c2c1	0	0	38*	0
O=S(=O)(c1ccc2ccccc2c1)N1CCN(Cc2ccccc2C(F)(F)F)CC1	11	0	-5	1
CCN(CC)c1ccc2cc(-c3nc4ccccc4n3C)c(=O)oc2c1	-2	1	33*	1
O=C(Nc1ccccc1)N1CCC2(CC1)NCCc1c2[nH]c2ccc(Cl)cc12	10	0	46*	0
Brc1cccc(C2Nc3cccc4cccc(c34)N2)c1	-4	1	-11	0
CCC(=O)OCCN1C(=O)c2cccc3c(N4CCOCC4)ccc(c23)C1=O	-12	0	-3	-1
COc1ccccc1C(=O)Oc1ccc(Cl)cc1NC1=NS(=O)(=O)c2ccccc21	-3	0	-8	0
CC(C)c1ccccc1OCC(=O)NN1C(=O)c2ccccc2C1=O	8	0	34*	0
COc1cc(-c2cn[nH]c2)cc2c(=O)[nH]c(C(N)c3cccc(Cl)c3)nc12 (stereo not given)	13	0	49*	3
CCC(=O)NC(c1ccco1)c1ccc2cccnc2c1O (stereo not given)	70*	-2	27	-2
N#Cc1ccc(-c2nc(-c3c(F)cccc3F)no2)cc1	9	0	-16	2
COc1ccc(OC)c(/C=C2\SC(=Nc3ccc(O)cc3)NC2=O)c1	5	0	54*	1
CN(CC(=O)OCC(=O)c1ccc(Cl)s1)S(=O)(=O)c1ccc(Cl)cc1	7	0	6	-1
SMILES	MITF primary	FBW7 act	TEAD-YAP block	GPR151 ag
CCN(CC)Cc1c(O)ccc2c([N+](=O)[O-])c(C)n(-c3ccc(OC)cc3)c12	-7	0	37*	-1
COC(=O)c1ccc(SCC(=O)N2CCCCC2)c([N+](=O)[O-])c1	-9	0	-2	1
CC(CO)NC(=O)c1cc2ccccc2oc1=O (stereo not given)	-6	0	-11	0
COc1ccc(CCNc2nc(-c3ccc(C(=O)NC4CC4)cc3)nc3c2ncn3CCN2CCCC2=O)cc1	6	0	39*	2
Cc1cc(N2CCCCC2)nc(NCc2ccccc2)n1	-11	0	48*	2
CN1CCN(c2cc(N3CCN(CCC#N)CC3)c([N+](=O)[O-])cc2F)CC1	5	0	9	0
CC1(C)C(=O)Nc2ccccc2N1C(=O)CN1C(=O)c2ccccc2C1=O	-3	0	-4	0
c1ccc2sc(-c3cnc4ccc(NCC5CC5)nn34)cc2c1	4	2	2	0
OCC1CCCN1c1nc(NCCN2CCOCC2)c2ncn(-c3ccsc3)c2n1 (stereo not given)	12	0	61*	0
Nc1ncnc(N/N=C/c2ccc(C3=CCCC3)s2)c1[N+](=O)[O-]	22	-1	60*	-8
COCCN1C(=O)/C(=C/c2ccccc2OC)SC1=S	18	0	3	0
Nc1cc(S(=O)(=O)O)c(O)c2c1C(=O)c1c(O)c(S(=O)(=O)O)cc(N)c1C2=O	61*	-1	17	-3
Cc1[nH]c2ccccc2c1C(=O)CCl	18	2.3*	5	-2
Cc1ccc(Nc2nc3ccccc3n3cnnc23)cc1	20	0	9	-1
